Bioassay records from PubChem BioAssay.
The list is not random: actives were taken first. Their share in the collection is about 27%.
Cav32 inh – Cav3.2 calcium influx blockers – cell-based, Fluo-4 calcium fluorescence, FDSS, MLSMR library, primary screen | B-score at 10 µM | Voltage-dependent T-type calcium channel subunit alpha-1H (Homo sapiens), O95180 | AID 449739, 2010 | 100,000 compounds, 4% hits | Cav3.2-expressing cells; hits give low values;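 active means single-dose well whose peak fluorescence ratio is a statistical outlier from its plate by either plate-standardised score or position-corrected B-score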
CYP2C9 act – human CYP2C9 activators, primary screen, biochemical, luminescence; AID 1024, 2008; recombinant CYP2C9, luciferin-H conversion; hits give high values; factor 1 = untreated enzyme, 0 = blocked; 96,000 compounds, 1.4% hits; activation factor at 5 µM;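 active means activation factor of 2 or more for CYP2C9 at a 5 µM dose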;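 further: 0 = sulfaphenazole-blocked wells and 1 = vehicle-only wells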
CYP2C19 inh – blockers of cytochrome P450 2C19 activity – biochemical, luminescence, ADME assay, primary screen; 96,000 compounds, 21% hits; P33261; inhibition, % at 5 µM; CYP2C19 Supersomes, luciferin-H EGE luminescence, 30 min;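 active means CYP2C19 inhibition above a set limit at 5 µM in the primary screen, cut at about 50% in these data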;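 further: plate controls were negative control wells for no effect and 2.5 mM tranylcypromine positive control for full effect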
Target sequence (P33261 whole entry, looked up): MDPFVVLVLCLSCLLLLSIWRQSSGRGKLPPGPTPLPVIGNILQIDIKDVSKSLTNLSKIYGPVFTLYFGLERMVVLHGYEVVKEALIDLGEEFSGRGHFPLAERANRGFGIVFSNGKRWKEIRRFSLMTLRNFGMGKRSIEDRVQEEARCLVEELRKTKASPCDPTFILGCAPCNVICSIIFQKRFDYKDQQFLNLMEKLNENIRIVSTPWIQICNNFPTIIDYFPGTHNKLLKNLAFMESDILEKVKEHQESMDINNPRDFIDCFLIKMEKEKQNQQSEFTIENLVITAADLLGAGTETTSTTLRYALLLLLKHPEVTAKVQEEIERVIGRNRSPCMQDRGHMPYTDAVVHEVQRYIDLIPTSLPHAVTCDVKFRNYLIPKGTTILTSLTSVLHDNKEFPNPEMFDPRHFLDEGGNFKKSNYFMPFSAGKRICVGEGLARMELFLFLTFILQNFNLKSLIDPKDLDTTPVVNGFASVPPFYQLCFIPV
CYP2C9 inhib – blockers of cytochrome P450 2C9 activity – biochemical, luminescence, ADME assay, primary screen. inhibition, % at 5 µM. 96,000 compounds, 20% hits. P11712. AID 777, 2007. CYP2C9 Supersomes, luciferin-H conversion;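 active means blocking of liver enzyme CYP2C9 beyond about 50% at 5 µM, limit read from the data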
CYP2C19 activ – human CYP2C19 activators, primary screen, biochemical, luminescence; Cytochrome P450 2C19 (Homo sapiens), P33261; recombinant CYP2C19, luciferin-H EGE luminescence; hits give high values; 0 = fully inhibited enzyme, 1 = untreated enzyme; activation factor at 5 µM; 96,000 tested, under 10 active; AID 1025, 2008;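 active means activation factor of at least 2 at 5 µM in the primary screen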;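 further: 0 = wells with 2.5 mM tranylcypromine and 1 = vehicle-only wells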
* = called active by the depositor; nt = no result shown.

SMILES | Cav32 inh | CYP2C9 act | CYP2C19 inh | CYP2C9 inhib | CYP2C19 activ
CC1(C)[C@@H](O)CC[C@]2(C)C3C(O)C=C4[C@H]5C[C@@](C)(C(=O)O)CC[C@]5(C)CC[C@]4(C)[C@]3(C)CC[C@@H]12 (stereo not given in full) | -1.6 | nt | nt | nt | nt
C=CCNC(=S)N1CCN(c2ncc3c(=O)c(C(=O)O)cn(CC)c3n2)CC1 | 0.36 | 1.1 | -11 | -5 | 1.1
Cc1cccc(CN(CC(=O)N/N=C/c2cccs2)S(=O)(=O)c2ccc(Cl)cc2)c1 | -2.6 | 0.3 | 74* | 70* | 0.3
CC(=O)Nc1ccc(-c2nn[nH]n2)cc1Cl | 0.82 | 0.9 | 4 | 13 | 1
Cc1cc(C)nc(NC(=O)c2ccc(C)c([N+](=O)[O-])c2)n1 | 0.14 | 0.9 | 4 | 13 | 1
O=C1CN(C(=O)COC(=O)C2CCN(S(=O)(=O)c3ccccc3C(F)(F)F)CC2)c2ccccc2N1 | -0.13 | 1.5 | 57* | -51 | 0.4
COC(=O)c1ccccc1NC(=O)c1ccco1 | -0.13 | 1.2 | 15 | -22 | 0.9
O=C(CCc1nc(-c2cccs2)no1)NCc1ccc(F)cc1Cl | -4.5* | 0.3 | 87* | 66* | 0.1
CCOC(=O)C1CCN(Cc2cnc(Oc3ccc(Cl)cc3C)s2)CC1 | nt | 0.9 | 1 | 9 | 1
CCOC(=O)C1CCN(C(=O)CCCCn2c(=O)[nH]c3ccccc3c2=O)CC1 | -0.2 | nt | nt | nt | nt
CCOC(=O)c1ccccc1NC(=O)CSc1nnnn1C | 0.071 | nt | nt | nt | nt
Cn1c(=O)n(C)c2cc(S(=O)(=O)Nc3ccccc3O)ccc21 | 1.1 | 0.4 | 83* | 59* | 0.2
CCC(C)(C)n1nnnc1C(c1cccs1)N1CCc2ccccc21 (stereo not given) | -2.2 | 0.5 | 48 | 53* | 0.5
Cc1nnc(NC(=O)CCC(=O)NCc2ccco2)s1 | 0.021 | 1 | 6 | 1 | 0.9
Cn1c(CSc2nnc(SCc3ccccc3)s2)nc2ccccc21 | -4.3* | 0.8 | 60* | 19 | 0.4
CCCN(CCC)S(=O)(=O)c1ccc(NC(=O)c2cc(C(=O)OC)cc([N+](=O)[O-])c2)cc1 | -0.14 | 1 | 18 | -2 | 0.8
Cc1sc2ncnc(NCCc3ccc(S(N)(=O)=O)cc3)c2c1C | nt | 1 | 6 | 4 | 0.9
CC(=O)Nc1cccc(-c2nnc(SCC(=O)n3c4c(c5ccccc53)CCCC4)n2C)c1 | -0.6 | 1.1 | 93* | -12 | 0.1
CCCNC(=O)c1ccc2c(c1)ncn2-c1ccccc1OC | nt | 1.1 | -18 | -10 | 1.2
COc1ccc(S(=O)(=O)N(C)CC(=O)Nc2cccc(C(C)=O)c2)cc1Cl | -1.1 | 1.2 | 93* | -18 | 0.1
CCOC(=O)c1c(C)n(C)c2ccc(OCCN(C)C)cc12 | nt | 0.8 | 4 | 18 | 1
CC1CCCN(C2=NC(=O)/C(=C/c3cn(-c4ccccc4)nc3-c3cccc(S(=O)(=O)N(C)C)c3)S2)C1 (stereo not given) | -0.5 | 0.3 | 37 | 65* | 0.6
Cc1cccc(CN(CC(=O)N/N=C/c2ccco2)S(=O)(=O)c2ccc(Cl)cc2)c1 | -3 | 0.1 | 100* | 93* | 0
Cc1ccc(N(C(C)C(=O)O)S(=O)(=O)c2c(C)n[nH]c2C)cc1 (stereo not given) | -0.17 | 0.8 | 11 | 20 | 0.9
O=C(NCCCN1CCN(Cc2ccccc2)CC1)c1nnc(Cc2c(F)cccc2Cl)o1 | 0.28 | 0.4 | 34 | 56* | 0.7
O=c1sc(Nc2ccccc2)nc2ccsc12 | -1.7 | 0.6 | 33 | 40 | 0.7
NCCc1nnc(SCc2ccccc2F)o1 | 0.26 | 0.7 | 44 | 29 | 0.6
Cc1cccc(N(C2C=CS(=O)(=O)C2)S(=O)(=O)c2ccccc2)c1 (stereo not given) | -1.1 | 0.9 | 26 | 8 | 0.7
CCOc1ccccc1CNC(=O)c1cc2oc3ccccc3c2n1CC | -5* | 1.1 | 66* | -11 | 0.3
Clc1cccc(CSc2nnc(-c3ccccn3)n2Cc2ccco2)c1 | -7.6* | 0.2 | 50* | 85* | 0.5
